According to PubChem BioAssay AID1421 (Emory University Molecular Libraries Screening Center, 2008):
Among all 1,300 compounds or so, about 140 (11%) were called active. How the calls were made is not given here. A selection follows. Results with a measured potency or affinity are listed apart.

These molecules were tested against Prostaglandin E2 receptor EP2 subtype (Homo sapiens) (UniProt P43116) (assay: compounds shifting PGE2 potency at EP2 – cell-based, human EP2, PGE2 EC50 shift, dose response (AID 1421)). Settings: EP2-expressing cells, PGE2 EC50 shift by compound; at 20 µM.
Prostaglandin E2 receptor EP2 subtype (Homo sapiens), sequence (P43116 whole entry, looked up): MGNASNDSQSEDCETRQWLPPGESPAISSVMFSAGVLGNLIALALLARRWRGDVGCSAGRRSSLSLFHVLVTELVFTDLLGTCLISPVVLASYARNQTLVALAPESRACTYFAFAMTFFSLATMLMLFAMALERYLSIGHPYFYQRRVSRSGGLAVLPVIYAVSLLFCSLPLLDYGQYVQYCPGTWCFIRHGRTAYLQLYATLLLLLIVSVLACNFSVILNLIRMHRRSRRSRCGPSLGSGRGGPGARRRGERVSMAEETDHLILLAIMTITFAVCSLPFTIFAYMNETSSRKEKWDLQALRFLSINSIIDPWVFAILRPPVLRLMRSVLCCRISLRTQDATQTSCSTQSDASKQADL

PGE2 EC50 with compound, inactive:
CCSc1nnc(-c2ccc(Cl)cc2)c2ccccc12 2310 pM, COc1ccc2c(-c3ccccc3)cc(N3CCOCC3)nc2c1 430 pM, Cc1cccc(/C=N/Nc2cc(N3CCOCC3)nc(N3CCOCC3)n2)c1 590 pM, COc1ccc(C2=Nn3c(nnc3C3CCCCC3)SC2)cc1OC 480 pM, CCOC(=O)C1=C(CC)OC(N)=C(C#N)C1c1ccsc1 (stereo unspecified) 520 pM, CCn1c2ccc(Cl)cc2c2nc3ccccc3nc21 400 pM, O=c1c2ccccc2nc(/C=C/c2ccccc2)n1CCc1ccccc1 100 pM, C=CCOc1c(Br)cc(/C=N/n2c(CC)n[nH]c2=S)cc1Br 130 pM, CC(C)c1nc(N2CCN(C(=O)c3ccccc3)CC2)c(C#N)c2c1COC(C)(C)C2 350 pM, Cc1nc2ccccn2c1C(=O)CSc1ccc(Cl)cc1Cl 5690 pM, Cc1cc(C(=O)NCC(c2ccco2)N(C)C)no1 (stereo unspecified) 800 pM, O=S(Cc1cc(Sc2ccccc2)nc(-c2ccccc2)n1)c1ccccc1 (stereo unspecified) 320 pM, CCOC(=O)c1cc2sc(C)cc2n1C(C)C(=O)OCC (stereo unspecified) 350 pM, CCOC(=O)c1[nH]c2ccc(OC)cc2c1NS(=O)(=O)c1ccc(Cl)s1 390 pM, CCOC(=O)c1oc2ccccc2c1NC(=O)c1cccc(OC)c1OC 430 pM, CCOC(=O)CNC(=O)c1ccc2c(c1)OCCO2 460 pM, CCOC(=O)c1c(-c2ccc(C)cc2)csc1NC(=O)c1ccc(N2C(=O)CCC2=O)cc1 290 pM, CCOC(=O)c1c(NC(=O)c2ccncc2)sc(C)c1C 450 pM, Cc1ccccc1Cn1c(-c2cncs2)nc2ccccc21 550 pM, c1ccc(CCc2ccccc2-c2nc(-c3cccnc3)no2)cc1 180 pM, CCOC(=O)c1c(NC(=O)CSc2nnc(N)s2)sc(C)c1-c1ccc(C)cc1 350 pM, Cc1cccc(N=N/C(=C\O)C(=O)c2ccc(Br)cc2)c1 180 pM, Cc1cc(C)c(S(=O)(=O)O)c(C)n1 610 pM, COC(=O)c1[nH]c2ccccc2c1NS(=O)(=O)c1ccc(F)c(C)c1 410 pM, Cn1c(=O)[nH]c(=O)c2c1nc(CN1CCN(c3ccccc3F)CC1)n2CCCc1ccccc1 470 pM, S=c1[nH]nc(-c2ccc(Br)o2)n1Cc1ccccc1 800 pM
